In the library only some 4.1% were active in any assay of this set; here they are far more common.
DAX1 inh-1: DAX1 (NR0B1) inhibition, primary screen; HEK293T StAR-luciferase reporter, SF-1/DAX-1 repression relief; 370,000 tested, 1.1% active; inhibition, % at 6.8 µM;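 active = inhibition above the mean over all tested compounds plus 3 SD, cut at about 3.6% in these data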;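 also: higher inhibition means more luminescence from relief of DAX-1 repression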
hcDAF-12 act: activates DAF-12 receptor from parasite H. contortus; HEK293 hcDAF-12 lit1-tk-luc reporter, luminescence; 0% DMSO, 100% Δ7-dafachronic acid; activation, % at 6.8 µM; 370,000 tested, 1.4% active; AID 652067;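 active = activation above the mean of all tested compounds plus 3 SD, cut at about 5.5% in these data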
hgDAF12 agonist: hgDAF-12 agonism, primary luciferase screen | HEK293 GAL4-hgDAF12 UAS-luciferase reporter, agonist luminescence; normalized to butyrate control | 370,000 tested, 1.8% active | activation, % at 6.8 µM;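 active = activation above a cutoff set at the mean of all screened compounds plus 3 SD, cut at about 10% in these data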
ssDAF12 agonist: activates DAF-12 receptor from parasite S. stercoralis. HEK293 ssDAF-12/GRIP1 lit1-tk-luc reporter, luminescence; % of 3 µM dafachronic acid response. activation, % at 6.8 µM. 370,000 tested, 1% active. AID 652126;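 active = activation above the mean over all tested compounds plus 3 SD, cut at about 0.9% in these data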
DAX1 inh-2: inhibitors of human orphan nuclear receptor DAX1 (NR0B1); AID 504766; 340,000 tested, 0.99% active; inhibition, % at 6.75 µM; HEK293 Gal4-DAX1 luciferase reporter, luminescence;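 active = inhibition above the mean over all tested compounds plus 3 SD, cut at about 4.2% in these data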;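 also: inhibition shows as a rise in luminescence from relieved DAX1 repression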
LXRb hcDAF ctr: LXR-beta agonism as hcDAF-12 counter-screen | HEK293 Gal4-LXR tk-luc reporter, luminescence, 24 h; normalized: DMSO 0%, positive control 100% | 3,400 tested, under 10 active | shares compounds with hcDAF-12 act | AID 743027 | activation, % at 6.8 µM;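 active = mean percent activation of the reporter above a cutoff set as the average over tested compounds plus their standard deviation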
Target sequence (P55055 whole entry, looked up, the tested form may be a part): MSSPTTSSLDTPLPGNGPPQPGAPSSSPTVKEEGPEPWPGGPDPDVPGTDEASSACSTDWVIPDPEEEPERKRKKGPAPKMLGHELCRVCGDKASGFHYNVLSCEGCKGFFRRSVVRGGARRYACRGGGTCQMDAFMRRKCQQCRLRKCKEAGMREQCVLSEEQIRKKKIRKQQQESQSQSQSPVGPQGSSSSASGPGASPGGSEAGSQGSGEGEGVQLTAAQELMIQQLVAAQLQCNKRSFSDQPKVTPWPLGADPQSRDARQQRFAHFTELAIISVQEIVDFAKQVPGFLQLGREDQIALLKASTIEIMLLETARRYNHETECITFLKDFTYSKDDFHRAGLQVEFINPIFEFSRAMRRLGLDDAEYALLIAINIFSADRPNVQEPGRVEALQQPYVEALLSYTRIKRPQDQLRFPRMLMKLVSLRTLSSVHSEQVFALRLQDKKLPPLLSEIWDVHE
hcDAF12 conf: confirmation of H. contortus DAF-12 agonists; shares compounds with hcDAF-12 act; HEK293 hcDAF-12 lit1-tk-luc reporter, luminescence; % of Δ7-dafachronic acid response; activation, % at 6.8 µM; 3,400 tested, 61% active; AID 743032;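 active = mean activation across triplicate tests above the threshold derived from the earlier primary screen, cut at about 5.5% in these data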
Each line names hits and unclear results; the compound was inactive in the other large screens (follow-up assays come after a bar, where shown).

OC(c1ccccc1)(c1ccccc1)C1CCN(CCCOc2ccc(-c3ccc(F)cc3F)cc2)CC1	none (no result: DAX1 inh-2)
Cc1ccc(-c2nc3cc(C)c(Br)c(C)n3c2CC2CCCCC2)cc1	hcDAF-12 act 7.7, ssDAF12 agonist 1.7 (no result: DAX1 inh-2) | LXRb hcDAF ctr inactive | hcDAF12 conf inactive
FC(F)(F)c1cccc(-c2nc(-c3ccncc3)no2)c1	none
CC1=C(C#N)C(c2ccccc2O)C(C#N)=C(C)N1	hcDAF-12 act 9.6 | LXRb hcDAF ctr inactive | hcDAF12 conf 5.7
Cc1cccc(C(=O)NNC(=O)c2ccc(O)cc2)c1	none
C/C(=N\NC(=O)c1cc(C)oc1C)c1ccc2c(c1)OCO2	none
CC(C)CNC(=O)C1CCN(Cc2ccc(OCc3ccccc3)cc2)CC1	hcDAF-12 act 7.1 | LXRb hcDAF ctr inactive | hcDAF12 conf inactive
CCS/C(N)=N/N=C/c1cc(C)ccc1O	hcDAF-12 act 7.9 | LXRb hcDAF ctr inactive | hcDAF12 conf 6.2
Cc1ccc(-c2nc(NCCN3CCOCC3)c3ccccc3n2)cc1	hcDAF-12 act 6.8, hgDAF12 agonist 11 | LXRb hcDAF ctr inactive | hcDAF12 conf 6.4
COc1ccc(NC(=O)OC[C@@H]2CSCCS(=O)(=O)N2)cc1	none (no result: DAX1 inh-2)
CC(C)c1ccccc1NC(=O)COC(=O)Cc1c[nH]c2ccccc12	hcDAF-12 act 7.9, ssDAF12 agonist 1.3 | LXRb hcDAF ctr inactive | hcDAF12 conf inactive
O=C(N/N=C\c1c[nH]c2ccccc12)c1ccc(O)cc1	hcDAF-12 act 9.7, ssDAF12 agonist 1.4 | LXRb hcDAF ctr inactive | hcDAF12 conf inactive
O=C(COC(=O)c1cncc(Br)c1)Nc1ccc2c(c1)OCO2	hcDAF-12 act 7.0 | LXRb hcDAF ctr inactive | hcDAF12 conf inactive
S=C(NNc1ccnc2cc(Cl)ccc12)Nc1ccc(Cl)cc1Cl	none
COc1ccc2c(c1)C1=NN(/C(C)=C/C(C)=O)C(c3ccc(F)cc3)C1CC2 (configuration not stated)	hcDAF-12 act 9.5, ssDAF12 agonist 1.3 | LXRb hcDAF ctr inactive | hcDAF12 conf 5.7
COc1ccc(CN(C(=O)c2cc3ccccc3oc2=O)C2CCS(=O)(=O)C2)cc1OC (configuration not stated)	hcDAF-12 act 10 | LXRb hcDAF ctr inactive | hcDAF12 conf inactive
C/C(=N/NC(=O)c1cccs1)c1cccs1	hcDAF-12 act 6.9, hgDAF12 agonist 13, DAX1 inh-2 7.1 | LXRb hcDAF ctr inactive | hcDAF12 conf inactive
CCN(CC)CCN1CNC(=S)NC1	none
Oc1ccc(C=Nc2ccccc2-c2nc3ccccc3[nH]2)c(O)c1	none
COc1ccc(N2C(=O)[C@@H]3[C@H](C2=O)[C@H]2C=CC=NN2[C@@H]3C(=O)Nc2ccc(Cl)cc2)cc1	hcDAF-12 act 6.5 (no result: DAX1 inh-2) | LXRb hcDAF ctr inactive | hcDAF12 conf inactive
CCC(c1nc2ccccc2[nH]1)N(C(=O)Cc1cc(OC)cc(OC)c1)c1ccc(N2CCOCC2)cc1 (configuration not stated)	none (no result: DAX1 inh-2)
CCOC(=O)c1sc(NC(=O)c2ccccc2OCC)nc1C	none
CCc1ccc(-n2nc3cc(C)c(N)cc3n2)cc1	hcDAF-12 act 16, hgDAF12 agonist 14, ssDAF12 agonist 4.1 | LXRb hcDAF ctr inactive | hcDAF12 conf 20
CCNC(=O)C1(C)CCN(C(=O)c2ccccc2F)C1 (configuration not stated)	none (no result: DAX1 inh-2)
Nc1nc2c(ncn2[C@@H]2O[C@H](C(=O)N[C@H](Cc3ccccc3)C(=O)O)[C@@H](O)[C@H]2O)c(=O)[nH]1	none (no result: DAX1 inh-2)
C/C(CC(=O)Nc1ccc(Cl)c(C(F)(F)F)c1)=N\NC(=O)c1ccccc1O	hcDAF-12 act 10, ssDAF12 agonist 1.4 | LXRb hcDAF ctr inactive | hcDAF12 conf inactive
COC(=O)[C@@]12C[C@@H](CC(=O)NCc3cccc4ccccc34)C(=O)N(Cc3ccccc3)C1=CCC(C)(C)C2	none (no result: DAX1 inh-2)
CCOC(=O)c1ccc(/C=C2/C=C(c3ccccc3)N(c3ccc(Cl)c(C(=O)O)c3)C2=O)cc1	hcDAF-12 act 8.4 | LXRb hcDAF ctr inactive | hcDAF12 conf inactive
CN(C)CCCN(C(=O)c1sc2ccccc2c1Cl)c1nc2ccc(F)cc2s1	hcDAF-12 act 7.6 | LXRb hcDAF ctr inactive | hcDAF12 conf 8.0
